In PubChem BioAssay:
Calls of active or inactive are those of the source. How the calls were made is not given here.

molecular target: Pantothenate synthetase (Mycobacterium tuberculosis (strain ATCC 25618 / H37Rv)) (UniProt P9WIL5); experiment: Recombinant Mtb pantothenate synthetase (PanC) inhibitors, coupled enzyme, confirmatory (AID 375); conditions: coupled enzyme assay; at 10 µM, stronger effect = higher value;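 further: 0% = full reaction with vehicle and 100% = no enzyme background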
Sequence (P9WIL5 whole entry, looked up): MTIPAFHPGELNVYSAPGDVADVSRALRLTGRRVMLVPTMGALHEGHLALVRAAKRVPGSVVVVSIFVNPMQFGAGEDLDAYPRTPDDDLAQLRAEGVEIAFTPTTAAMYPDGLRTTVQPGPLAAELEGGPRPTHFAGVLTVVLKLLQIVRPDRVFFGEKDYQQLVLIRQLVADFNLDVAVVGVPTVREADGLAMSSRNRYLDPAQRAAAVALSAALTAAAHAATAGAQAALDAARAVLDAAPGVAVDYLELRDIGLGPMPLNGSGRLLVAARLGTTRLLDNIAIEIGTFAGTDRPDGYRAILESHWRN

Compound | inhibition
CC1(C)NC(=O)N(CC(O)CN2CCCCC2)C1=O (centres undefined) | 0% (inactive)
COCCNC(=O)c1c(N)n(CCC2=CCCCC2)c2nc3ccccc3nc12 | 0% (inactive)
Cc1ccc2cc(C#N)c(NCCCNC(=O)C3CCCO3)nc2c1 (centres undefined) | 0% (inactive)
Cc1cccc(OCC(=O)N2CCN(C(=O)Cc3ccccc3)CC2)c1 | 1% (inactive)
COc1ccc2cc(C#N)c(N3CCN(Cc4nnnn4CCC(C)C)CC3)nc2c1 | 8% (inactive)
Cc1ccc(CCNC(=O)CC2Oc3ccc(C)cc3NC2=O)cc1 (centres undefined) | 0% (inactive)
CC(=O)N(c1ccc(N(C(C)=O)S(=O)(=O)c2cccs2)cc1)S(=O)(=O)c1cccs1 | 0% (inactive)
O=C(Nc1cccnc1)c1cccc(NC(=O)c2ccco2)c1 | 0% (inactive)
Cn1c(=O)c2c(nc3sccn32)n(C)c1=O | 0% (inactive)
Cc1ccc(-c2noc(COc3ccccc3C)n2)cc1 | 0% (inactive)
COc1ccc(S(=O)(=O)N2CCN(Cc3ccc(Cl)cc3)CC2)cc1 | 0% (inactive)
CCOc1cc(C2NC(=O)NC(O)(C(F)(F)F)C2C(=O)c2ccccc2)ccc1OC (centres undefined) | 3% (inactive)
COC(=O)CSc1nc2nc(C)cc(C)n2n1 | 7% (inactive)
CCN(CC)CCCNC1CCS(=O)(=O)C1 (centres undefined) | 1% (inactive)
CC(C)N(O)C(=O)NC(C)(C)C | 6% (inactive)
O=C(CCNNC(=O)c1ccncc1)NCc1ccccc1 | 0% (inactive)
CC1(C)S[C@@H]2[C@H](NC(=O)Cc3ccccc3)C(=O)N2[C@H]1C(=O)O | 6% (inactive)
CC(C)OC(=O)C(CC(=O)O)NCc1ccccc1 (centres undefined) | 1% (inactive)
COc1ccc(Br)cc1-c1noc(-c2ccccc2)n1 | 4% (inactive)
OC(CCN1CCOCC1)(c1ccc(Cl)cc1)C1CCCCC1 (centres undefined) | 0% (inactive)

Compound | inhibition
CCOC(=O)c1c(NC(=O)c2ccn(CC)n2)sc2c1CCCC2 | 3% (inactive)
O=C1C(Cl)=C(N2CCCCC2)C(=O)N1c1ccccc1Cl | 7% (inactive)
CN(Cc1cccs1)CC(O)COCc1ccco1 (centres undefined) | 0% (inactive)
COC(=O)c1ccc(N2C(=O)CC(N3CCN(C(=O)c4ccco4)CC3)C2=O)cc1 (centres undefined) | 0% (inactive)
Cc1nc2ccccn2c(=O)c1CCN1CCC(C(=O)c2ccc(F)cc2)CC1 | 0% (inactive)
O=C(CSc1nnc(-c2ccccn2)n1Cc1ccccc1)N1CCCC1 | 0% (inactive)
O=C(NC1=NCCS1)NC12CC3CC(CC(C3)C1)C2 | 2% (inactive)
COc1cccc2cc(C(=O)Nc3cccnc3N3CCOCC3)c(=O)oc12 | 0% (inactive)
CC1CCc2c(sc3c2C2=NS(=O)(=O)CCN2C=N3)C1 (centres undefined) | 2% (inactive)
COc1ccc(-n2c(COc3ccccc3)nnc2SCc2ccc(C#N)cc2)cc1 | 0% (inactive)
O=C(COC(=O)c1ccc(S(=O)(=O)Nc2ccccc2)cc1)NCCN1C(=O)CSC1=O | 0% (inactive)
O=C(CN(Cc1ccco1)C(=O)CNS(=O)(=O)c1ccc(Cl)cc1)NCc1ccc(F)cc1 | 3% (inactive)
CCCn1c(SCC(=O)NCCc2ccccc2)nnc1-c1ccccn1 | 6% (inactive)
Cc1ccccc1-c1nc2ccccc2c(=O)n1C1CCS(=O)(=O)C1 (centres undefined) | 0% (inactive)
Cn1c(=O)c2c(-c3ccncc3)c3c(nc2n(C)c1=O)-c1ccccc1C3=O | 0% (inactive)
Cc1cc2c(c(=O)n1CCN(C)C)C(c1ccncc1)C(C#N)=C(N)O2 (centres undefined) | 0% (inactive)
CCOC(=O)c1c(C)[nH]c(C)c1C(=O)COC(=O)CNC(=O)c1ccc(OCC)cc1 | 0% (inactive)
CCOC(=O)c1ccc(N=Cc2nc(-c3ccccc3)oc2OC(C)=O)cc1 | 0% (inactive)
CCOc1ccc(-c2nnc3sc(-c4c(OC)cccc4OC)nn23)cc1 | 0% (inactive)
